Most compounds without a hit are left out; they make up all but 7.8% or so of the library.
sEH activator: activators of human soluble epoxide hydrolase; P34913; purified human sEH enzymatic activity, activator screen; activation, % at 2 µM; 91,000 compounds, 0.04% hits; AID 717; in the data active = activation above about 37%
PostGolgi yeast: growth inhibition of a yeast mutant, post-Golgi transport screen. post-Golgi transport phenotypic cell assay. inhibition, % at 10 µM. 98,000 compounds, 0.9% hits. AID 739;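 note: yeast cells grown in 1536-well plates; yeast grown about 18 h at 30C before absorbance read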
PostGolgi ctrl: inhibits growth of the yeast control strain; inhibition, % at 10 µM; efflux-deficient yeast background strain, growth absorbance A615, 16 h; AID 738; 98,000 compounds, 5% hits
sEH inh: soluble epoxide hydrolase (human) inhibition. inhibition, % at 2 µM. recombinant human sEH enzymatic activity assay. AID 707. 91,000 compounds, 0.34% hits. P34913; in the data active = inhibition above about 80%
Cav3 T inh: human Cav3.2 channel inhibition, primary screen | O95180 | Cav3.2-expressing cells, Fluo-4 calcium fluorescence FDSS; hits give low values | B-score at 10 µM | 100,000 compounds, 4% hits | AID 449739;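 active = single-dose well whose peak fluorescence ratio is a statistical outlier from its plate by either plate-standardised score or position-corrected B-score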
Active calls of the source: *. Cut-off read from the data, not from the text of the source, unless noted: active = inhibition above about 30%; inactive = the rest.

Screening CCCOc1cc(C)c(Cl)cc1S(=O)(=O)N(CC)CC returned sEH activator 0, sEH inh 3 and Cav3 T inh -3.8*.
For O=c1[nH]c2ccccc2n1CCCSc1cnc2ccccc2n1 the results were sEH activator 21, PostGolgi yeast 5, PostGolgi ctrl 43*, sEH inh -24 and Cav3 T inh -4.2.
For O=C(CN1CCN(c2ncc(C(F)(F)F)cc2Cl)CC1)N1CCN(c2ncc(C(F)(F)F)cc2Cl)CC1 the results were sEH activator -2, PostGolgi yeast -4, PostGolgi ctrl 30*, sEH inh -1 and Cav3 T inh -3.2*.
`Cc1cc(C(=O)N[C@@H](c2ccccc2)[C@]2(C)C[C@H]2[C@@H](C)C(=O)Nc2ccc3ccccc3c2)no1` gave Cav3 T inh -4.6*.
For CC(=O)c1ccc(NC(=O)c2cnn3c(C(F)F)cc(C4CC4)nc23)cc1 the results were sEH activator 16, sEH inh -13 and Cav3 T inh -0.11.
For COC(=O)CNC(=O)C1(C)C=CCN1C(=O)c1ccccc1 (centres undefined) the results were Cav3 T inh 0.2.
`COCCCn1c2nc3ccccc3nc2c2c(=O)n(-c3ccccc3OC)cnc21` gave sEH activator 4, PostGolgi yeast 34*, PostGolgi ctrl 4, sEH inh -4 and Cav3 T inh 0.92.
O=S(=O)(c1ccc(-c2csc(-c3cccnc3)n2)cc1)N1CCCCC1 was read as sEH activator -5, PostGolgi yeast -1, PostGolgi ctrl 41*, sEH inh 8 and Cav3 T inh -0.23.
CCc1cccc(CC)c1-n1c(SCn2nnc3ccccc3c2=O)nnc1-c1cccnc1 was read as sEH activator -8, PostGolgi yeast -1, PostGolgi ctrl 8, sEH inh 8 and Cav3 T inh -5.3*.
`COc1ccccc1-c1nnc(NC(=O)c2ccc(S(=O)(=O)N(C)Cc3ccccc3)cc2)o1` gave sEH activator -22, PostGolgi yeast 17, PostGolgi ctrl 7, sEH inh 23 and Cav3 T inh -5.8*.
For CC(=O)Nc1cccc(N2C(=O)CCC2=O)c1 the results were sEH activator -6, PostGolgi yeast -11, PostGolgi ctrl 38*, sEH inh 5 and Cav3 T inh 0.59.
For c1cncc(-c2nc(NCc3ccco3)c3ccccc3n2)c1 the results were sEH activator -9, PostGolgi yeast -5, PostGolgi ctrl 57*, sEH inh 7 and Cav3 T inh 0.83.
Screening O=C(Nc1ccncc1)c1cc(F)cc(F)c1 returned sEH activator 6, PostGolgi yeast -2, PostGolgi ctrl 3, sEH inh -5 and Cav3 T inh 0.16.
Screening O=C(CSc1nc(-c2ccccc2)c(-c2ccccc2)[nH]1)N1CCN(S(=O)(=O)c2ccccc2)CC1 returned sEH activator 4, PostGolgi yeast 0, PostGolgi ctrl 4, sEH inh -5 and Cav3 T inh -6*.
Screening COC(=O)CSc1cnc2ccccc2n1 returned sEH activator 7, PostGolgi yeast -5, PostGolgi ctrl 32*, sEH inh -6 and Cav3 T inh 0.34.
For Cc1nc(Oc2ccc(Cl)cc2)c2oc3ccccc3c2n1 the results were sEH activator 22, PostGolgi yeast 3, PostGolgi ctrl 11, sEH inh -23 and Cav3 T inh 0.84.
Cc1ccc(C(=O)N2CCN3C(=O)c4ccccc4C23c2ccc(Cl)cc2)cc1 (centres undefined) was read as sEH activator 0, PostGolgi yeast 21, PostGolgi ctrl 39*, sEH inh 2 and Cav3 T inh -5*.
Screening Cc1cc2ncn(-c3ncnc4sc(C)c(C)c34)c2cc1C returned sEH activator -1, PostGolgi yeast -5, PostGolgi ctrl 26 and sEH inh 1.
Cc1nc2c(Br)cc(Br)cc2cc1O was read as sEH activator 5, PostGolgi yeast 3, PostGolgi ctrl 37*, sEH inh -7 and Cav3 T inh -5.1*.
Screening CCc1ccc2oc(-c3cccc(NC(=O)c4cccnc4)c3)nc2c1 returned sEH activator -1, PostGolgi yeast 2, PostGolgi ctrl 74*, sEH inh 5 and Cav3 T inh 0.1.
CCOc1ccc(NC(=O)CC2CC(C)(C)OC2=O)cc1 (centres undefined) was read as PostGolgi yeast 6, PostGolgi ctrl 10 and Cav3 T inh 0.11.
COC(=O)c1cccc(-n2nnnc2SCC(=O)Nc2nc3c(s2)CCCC3)c1 was read as PostGolgi yeast 1, PostGolgi ctrl 28 and Cav3 T inh -4.8*.
For Cc1ccc(S(=O)(=O)NCCc2ccccc2)cc1 the results were sEH activator 2, PostGolgi yeast 7, PostGolgi ctrl 8, sEH inh -4 and Cav3 T inh -2.4.
For Cc1cccc(C)c1NC(=O)N1CCC(n2cnc3ccccc32)CC1 the results were PostGolgi yeast 14, PostGolgi ctrl -4 and Cav3 T inh 0.16.
For Clc1ccc(CSc2nnnn2-c2ccc3c(c2)OCO3)c(Cl)c1 the results were sEH activator -1, PostGolgi yeast 2, PostGolgi ctrl 13, sEH inh 3 and Cav3 T inh -3.5*.
`Nc1ccc(N2CCN(C(=O)c3ccco3)CC2)cc1` gave sEH activator 3, PostGolgi yeast -1, PostGolgi ctrl 8, sEH inh 0 and Cav3 T inh 0.47.
For COC(=O)NCC(c1cccnc1)N1CCN(c2ccccc2F)CC1 (centres undefined) the results were PostGolgi yeast 0, PostGolgi ctrl 2 and Cav3 T inh 0.049.
For CCC1(CC)C(=O)NC(=O)NC1=NCCc1c[nH]c2ccccc12 the results were sEH activator -7, PostGolgi yeast 9, PostGolgi ctrl 4, sEH inh 6 and Cav3 T inh 1.1.
COc1ccc(/C=C/C(=O)NCC(=O)N/N=C/c2cc(Br)ccc2OCc2ccccc2)cc1 was read as sEH activator 2, PostGolgi yeast -1, PostGolgi ctrl -2, sEH inh -2 and Cav3 T inh -3.3.
`CCOC(=O)NC(O)C(=O)c1cccs1` (centres undefined) gave PostGolgi yeast 6, PostGolgi ctrl 1 and Cav3 T inh 0.84.
`COC(=O)C(NNc1ccccc1)(NC(=O)c1ccc(F)cc1)C(F)(F)F` (centres undefined) gave sEH activator 10, PostGolgi yeast 7, PostGolgi ctrl 9, sEH inh -7 and Cav3 T inh -1.1.
For O=C(Nc1nnc(-c2ccccc2)o1)c1ccc(Cl)cc1 the results were sEH activator 13, PostGolgi yeast 110*, PostGolgi ctrl 74*, sEH inh -13 and Cav3 T inh -3.2.
Screening Cc1ccc(C(=O)NCC(=O)OCC(=O)c2c(N)n(C)c(=O)n(C)c2=O)s1 returned sEH activator -8, PostGolgi yeast 6, PostGolgi ctrl 1 and sEH inh 8.
`Cc1ccc(S(=O)(=O)C(CCC(=O)N2CCOCC2)S(=O)(=O)c2ccc(C)cc2)cc1` gave sEH activator -16, PostGolgi yeast 9, PostGolgi ctrl 3, sEH inh 15 and Cav3 T inh 0.18.

Compound activity deposited in PubChem by several laboratories.
